Source: PubChem (National Center for Advancing Translational Sciences (NCATS))
VDR inh – Inhibitors of the vitamin D receptor (VDR): qHTS; Vitamin D3 receptor (Homo sapiens), P11473; VDR-SRC2-3 peptide fluorescence polarization, 2 h; Potency, µM, actives largely listed as inhibitors; 400,000 tested, 0.93% active
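Compounds are added to VDR with labelled SRC2-3 coactivator peptide and held 2 h at room temperature. Inhibition of the VDR–peptide interaction is then read as a change in fluorescence polarization.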
GRP78 ERSR act – qHTS for Inducers of the Endoplasmic Reticulum Stress Response (ERSR) in Human Glioma: qHTS | U87-MG GRP78 promoter luciferase reporter, 16 h | Potency, µM, actives largely listed as activators | 420,000 tested, 0.02% active | AID 602332, 2012; note: series mostly up to about 76 µM; nearly all actives have a fitted effect of over 35% in size
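Stably transfected U87-MG human glioma cells carrying a GRP78-based luminescent sensor were seeded at 1000 cells/well, pin-dosed with compounds and incubated 16 h. Luciferase reagent was then added, and end-point luminescence was read after 10 min at room temperature.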
Sfp inh – qHTS Assay for Inhibitors of Bacillus subtilis Sfp phosphopantetheinyl transferase (PPTase); 4'-phosphopantetheinyl transferase ffp (Bacillus subtilis), Q9F4F7; Biochemical Sfp PPTase activity, qHTS; Potency, µM, most hits filed as inhibitors; 310,000 tested, 3.5% active;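 note: the enzyme is Sfp with the accession as filed and its product quenches rhodamine fluorescence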
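Fluorescence-quenching assay with 15 nM Sfp, 5 uM rhodamine-CoA and 12.5 uM BHQ-2-labelled ybbR peptide in pH 7.6 Hepes/MgCl2 buffer. Enzyme was pre-incubated with compound for 15 min at room temperature. Rate was taken from the 30-min fluorescence change (525/598 nm).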
12-LOX inh – Primary qHTS assay for inhibitors of human arachidonate 12S-lipoxygenase (ALOX12): Round 2; Polyunsaturated fatty acid lipoxygenase ALOX12 (Homo sapiens), P18054; purified 12hLO, xylenol orange hydroperoxide absorbance; Potency, µM (highest dose often 108 µM), most hits filed as inhibitors; 580,000 tested, 1.1% active
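Hydroperoxide product was detected by ferrous iron/xylenol orange as the 573 to 405 nm absorbance ratio. Arachidonic acid at 40 uM (final) was turned over for 30 min at room temperature by 150 nM human 12hLO, pH 7.0 Hepes buffer, after 15 min compound preincubation.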
G9a inh – qHTS Assay for Inhibitors of Histone Lysine Methyltransferase G9a | G9a H3K9 monomethylation, AlphaScreen, 2 h | Potency, µM (series often up to 102 µM), most hits filed as inhibitors | 350,000 tested, 8.8% active | Histone-lysine N-methyltransferase EHMT2 (Homo sapiens), Q96KQ7; note: nearly all actives have a fitted effect of over 75% in size
Target sequence (Q96KQ7 913-1193 limits assumed): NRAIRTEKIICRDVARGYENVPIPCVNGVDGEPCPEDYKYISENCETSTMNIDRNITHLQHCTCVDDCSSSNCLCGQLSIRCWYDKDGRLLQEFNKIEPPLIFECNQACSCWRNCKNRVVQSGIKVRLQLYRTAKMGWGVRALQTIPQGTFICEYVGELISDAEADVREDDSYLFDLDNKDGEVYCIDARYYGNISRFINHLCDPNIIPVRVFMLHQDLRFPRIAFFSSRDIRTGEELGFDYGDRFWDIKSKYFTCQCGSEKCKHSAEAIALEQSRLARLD
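Step 1: enzyme (final 20 nM) with compound, 15 min RT. Step 2: substrate peptide 500 nM and SAM 20 uM, 2 h RT. Step 3: anti-H3K9me1 antibody and AlphaScreen beads, 10 min, then plate read.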
Sfp inh conf – Confirmation qHTS Assay for Inhibitors of Bacillus subtilis Sfp phosphopantetheinyl transferase (PPTase); shares compounds with Sfp inh; Sfp PPTase enzymatic assay, qHTS titration; Potency, µM (top dose mostly 114 µM), usual class: inhibitors; 380 tested, 79% active; AID 2701, 2010
Target sequence (Q9F4F7 whole entry, looked up): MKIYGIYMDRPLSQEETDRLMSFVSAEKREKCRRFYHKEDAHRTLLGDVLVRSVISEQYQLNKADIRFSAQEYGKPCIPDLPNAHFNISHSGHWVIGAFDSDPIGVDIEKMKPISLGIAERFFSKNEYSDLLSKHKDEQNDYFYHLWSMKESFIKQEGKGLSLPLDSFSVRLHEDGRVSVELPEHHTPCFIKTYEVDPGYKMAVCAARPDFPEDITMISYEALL
Sfp gel assay – Gel-Based Assay for Inhibitors of Bacillus subtilis Sfp phosphopantetheinyl transferase (PPTase) | Potency, µM, actives largely listed as inhibitors | AID 2707, 2010 | purified Sfp, gel-based phosphopantetheinylation read-out | 210 tested, 20% active | shares compounds with Sfp inh;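 active = potency below 100 µM; inconclusive = dose-dependent response but potency above 100 µM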;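 note: potency is an IC50 for inhibitors of Sfp transfer activity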
Numbers stand for hits; - = inactive; ? = inconclusive; . = no result given; ! = not confirmed by another sample; [ ] = remark or other dose. This is one part of a sample in which hits are shown more often than they occur. Unless noted, calls come from the whole dose curve; as a rule, active = well fitted curve in the direction sought with a large enough effect; inconclusive = small, poorly fitted or top-dose-only effect, or another doubt; inactive = no such curve, though single readings can be large; an effect the other way counts as inactive or inconclusive.

SMILES	VDR inh	GRP78 ERSR act	Sfp inh	12-LOX inh	G9a inh	Sfp inh conf	others
CCOC(=O)NNc1nncc2ccccc12	-	-	35µM!	-	-[2.33 µM]	-	Sfp gel assay=?
Cc1ccc(NC(=O)N2CCC(CCNC(=O)c3sccc3C)CC2)cc1	.	.	.	-	.	.
Cc1ccccc1NC(=O)CSc1nnc(-c2ccco2)c(-c2ccco2)n1	?	-	10µM	.	13µM	6.6µM
CCOC(=O)c1nc(NCc2ccccc2)sc1C	71µM	-	8.9µM	?	3.5µM	8.3µM
CCc1c(C)nc2cc(-c3cc(OC)cc(OC)c3)nn2c1N1CCCC1	-	-	16µM	-	-	47µM
CCOc1ccc2[nH]c(=O)c(C(c3nnnn3Cc3ccco3)N3CCC(C)CC3)cc2c1 (stereo not drawn)	-	-	3.5µM	-	?	8.3µM
CCN1CCN(C(=S)c2ccc(O)cc2)CC1	79µM	-	2.8µM	?	6.3µM	8.3µM
CCc1nccn1S(=O)(=O)c1ccc(OC)c(OC)c1	?	-	-	-	-	.
CC(Cc1ccc(O)c(O)c1)(NN)C(=O)O (stereo not drawn)	.	-	50µM	?	.	47µM	Sfp gel assay=-
Cc1ccc(Nc2cc(C)nc(NCc3ccccc3)n2)cc1	-	-	13µM	?	-	30µM	Sfp gel assay=-
Cc1cccc(C)c1NC(=O)CN1CCN(Cc2nc3ccccc3o2)CC1	.	.	.	-	.	.
COc1ccc(CNC(=O)c2nn(-c3ccccc3C)c(=O)cc2OC)cc1	.	.	.	-	.	.
O=C(Nc1nnc(COc2ccc(Cl)cc2)s1)c1cccs1	-	-	14µM	-	?	24µM
Cc1ccsc1C(=O)N1CCC(n2cc(-c3nc(C(C)C)no3)nn2)CC1	.	.	.	-	.	.
Cn1cnc([N+](=O)[O-])c1	.	.	.	-	.	.
COCCNC(=O)c1c(N)sc2c1CCCC2	.	.	14µM	.	?	37µM
CN1CCc2c(n(CC(O)CN3C(=O)c4ccccc4S3(=O)=O)c3ccccc23)C1=O (stereo not drawn)	-	-	-	-	-	.
CN1CCN(C(=S)c2ccc(Br)cc2)CC1	?	-	1.3µM	-	20µM	13µM
Cc1ccc(-c2cc(C(=O)NCc3ccco3)c3ccccc3n2)s1	?	-	2.8µM	25µM!	50µM	47µM	Sfp gel assay=?
Cc1cc(SCC(=O)NN)c2cc(Br)ccc2n1	28µM	-	22µM	-	.	?
N#C/C(=C/c1ccc(N2CCOCC2)o1)c1ccc(Br)cc1	35µM	-	2.8µM	5.6µM	7.9µM	12µM	Sfp gel assay=6.2µM
Clc1cccc(-c2nn3c(-c4cccc(Cl)c4)nnc3s2)c1	.	.	-	.	?	.
Cc1cc(=O)oc2cc3occ(-c4ccc(-c5ccccc5)cc4)c3cc12	.	.	.	-	.	.
COc1ccccc1-c1noc(CSc2nc3ccccc3o2)n1	.	.	.	-	.	.
COc1ccc(C(=O)N/N=C/c2c(C)nn(-c3ccccc3)c2OC)cc1	-	-	.	-	.	.
O=S(=O)(Nc1nc2ccccc2nc1Nc1ccc2c(c1)OCO2)c1cccc(Cl)c1	.	.	.	-	.	.
CCCCCCCCCCS(=O)(=O)CCCCCl	.	.	.	-	.	.
Cc1ccc(NC(=S)NC(NC(=O)C(C)C)C(Cl)(Cl)Cl)cc1 (stereo not drawn)	.	.	.	-	.	.
Cc1ccc(-c2cc(C(=O)N3CCN(c4ncccn4)CC3)c3cc(Br)ccc3n2)o1	-	-	7.9µM	?	?	4.7µM
